From PubChem BioAssay (Tox21)
Inconclusive results are not listed. A call without a number means that no potency is given here. A number with no mark means an inactive call. Calls of active or inactive are those of the source. Unless noted, the call rests on the fitted dose curve; in most records, active means well fitted curve in the direction sought with a large enough effect in the repeat runs; inconclusive means weak or mixed curves; inactive means no such curve, though single readings can be large; an effect the other way counts as inactive or inconclusive.

Key:
[1] = qHTS assay to identify small molecule agonists of the peroxisome proliferator-activated receptor delta (PPARd) signaling pathway - cell viability counter screen (AID 743211); further: nearly all actives have a fitted effect of over 55% in size
Method in brief: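 Following 5 h plating at 37 C and 5% CO2, PPARd UAS-bla HEK293H cells took up test compounds for 17 h. Viability was quantified by luminescence 30 min after CellTiter-Glo addition at room temperature.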

[2] = biological target: Peroxisome proliferator-activated receptor delta (Homo sapiens) (UniProt Q03181); experiment: qHTS assay to identify small molecule agonists of the peroxisome proliferator-activated receptor delta (PPARd) signaling pathway (AID 743212; calls by dose curve)
Chain of Peroxisome proliferator-activated receptor delta (Homo sapiens) (Q03181 whole entry, looked up): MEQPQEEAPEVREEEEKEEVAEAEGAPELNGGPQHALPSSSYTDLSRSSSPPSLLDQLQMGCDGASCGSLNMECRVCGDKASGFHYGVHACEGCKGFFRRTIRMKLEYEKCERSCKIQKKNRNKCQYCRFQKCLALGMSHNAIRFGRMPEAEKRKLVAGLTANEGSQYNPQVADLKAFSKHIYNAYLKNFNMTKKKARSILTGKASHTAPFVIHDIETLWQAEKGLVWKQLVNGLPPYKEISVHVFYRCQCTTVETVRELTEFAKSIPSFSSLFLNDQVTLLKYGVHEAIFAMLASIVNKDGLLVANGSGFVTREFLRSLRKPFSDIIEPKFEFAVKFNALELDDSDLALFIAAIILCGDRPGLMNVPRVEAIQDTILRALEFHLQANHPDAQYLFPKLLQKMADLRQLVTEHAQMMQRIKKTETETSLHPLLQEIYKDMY
Method in brief: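 GeneBLAzer UAS-bla HEK293H cells carrying a PPARδ construct were exposed to compounds at 37 °C. Beta-lactamase activity was read by FRET fluorescence after 2 h at room temperature with LiveBLAzer B/G substrate.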

[3] = qHTS assay to identify small molecule antagonists of the peroxisome proliferator-activated receptor delta (PPARd) signaling pathway - cell viability counter screen (AID 743213); further: nearly all actives have a fitted effect of over 50% in size
Method in brief: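 CellTiter-Glo was added to PPARd-bla HEK293H wells following 17 h compound treatment in the presence of 300 nM L165041. Luminescence was recorded after 30 min at room temperature.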

[4] = biological target: Peroxisome proliferator-activated receptor delta (Homo sapiens) (UniProt Q03181); experiment: qHTS assay to identify small molecule antagonists of the peroxisome proliferator-activated receptor delta (PPARd) signaling pathway (AID 743215; active means well fitted inhibition curve with a large enough effect in the signal ratio in the repeat runs, not every such curve was filed as active; the % refers to the signal ratio;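 further: cells stimulated with agonist L165041 at 300 nM final during compound exposure; series mostly up to about 62 µM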)
Method in brief: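 PPARd UAS-bla HEK293H cells were pre-incubated 5 h at 37 C, then given test compounds in DMSO plus agonist L165041 (300 nM final). After 17 h at 37 C, beta-lactamase FRET substrate was added; fluorescence read after 2 h at room temperature.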

[5] = qHTS assay to identify small molecule agonists of the farnesoid-X-receptor (FXR) signaling pathway - cell viability counter screen (AID 743218); further: nearly all actives have a fitted effect of over 45% in size
Method in brief: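 FXR-UAS-bla HEK 293T cells, plated 5 h at 37 C, were exposed to compounds for 16 h at 37 C. CellTiter-Glo was then added to the same wells as the bla readout; luminescence read after 30 min at room temperature.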

[6] = biological target: Vitamin D3 receptor (Homo sapiens) (UniProt P11473); experiment: qHTS assay to identify small molecule agonists of the vitamin D receptor (VDR) signaling pathway (AID 743222; calls by dose curve)
Chain of Vitamin D3 receptor (Homo sapiens) (P11473 whole entry, looked up): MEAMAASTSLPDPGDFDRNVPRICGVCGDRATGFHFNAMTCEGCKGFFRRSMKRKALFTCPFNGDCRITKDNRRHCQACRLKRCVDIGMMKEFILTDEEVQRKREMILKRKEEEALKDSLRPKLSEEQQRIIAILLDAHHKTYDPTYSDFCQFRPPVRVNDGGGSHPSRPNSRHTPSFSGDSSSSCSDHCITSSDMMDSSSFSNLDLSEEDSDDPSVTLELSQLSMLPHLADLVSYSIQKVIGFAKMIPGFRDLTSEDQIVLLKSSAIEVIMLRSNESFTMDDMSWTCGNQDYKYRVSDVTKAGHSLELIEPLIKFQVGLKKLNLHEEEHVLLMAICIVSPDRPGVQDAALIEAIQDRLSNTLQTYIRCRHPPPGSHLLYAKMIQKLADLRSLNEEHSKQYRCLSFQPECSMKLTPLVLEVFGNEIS
Method in brief: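 VDR-bla cells were plated 4 h at 37C/5% CO2, then exposed to compounds in DMSO for 16 h. After LiveBLAzer B/G FRET substrate addition and 2 h at room temperature, beta-lactamase reporter fluorescence was read.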

[7] = biological target: Vitamin D3 receptor (Homo sapiens) (UniProt P11473); experiment: qHTS assay to identify small molecule antagonists of the vitamin D receptor (VDR) signaling pathway (AID 743223; active means well fitted inhibition curve with a large enough effect in the signal ratio in the repeat runs, not every such curve was filed as active; the % refers to the signal ratio)
Method in brief: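 Beta-lactamase activity in VDR-bla cells is measured by FRET substrate fluorescence (2 h, room temperature) after cells spend 16 h at 37C with test compound and 3 nM final 1alpha,25-dihydroxyvitamin D3.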

[8] = qHTS assay to identify small molecule antagonists of the vitamin D receptor (VDR) signaling pathway - cell viability counter screen (AID 743225); further: nearly all actives have a fitted effect of over 50% in size
Method in brief: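 In this counter screen, VDR-bla HEK 293T cells receive test compound plus 3 nM final calcitriol for 16 h at 37C. Room-temperature steps of 2 h with the beta-lactamase substrate, then 30 min with CellTiter-Glo, precede the luminescence read.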

[9] = qHTS assay to identify small molecule agonists of the NFkB signaling pathway - cell viability counter screen (AID 1159515; calls by dose curve; further: series mostly up to about 61 µM; nearly all actives have a fitted effect of over 55% in size)
Method in brief: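 NFkB-bla ME-180 cells, 2,000/well, were plated overnight at 37 C, 5% CO2, then exposed to compounds in DMSO for 5 hr. After the bla FRET read, CellTiter-Glo was added to the same wells; luminescence was read after 30 min at room temperature.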

[10] = qHTS assay to identify small molecule agonists of the endoplasmic reticulum stress response signaling pathway (AID 1159516; active means well fitted activation curve with a large enough effect in the signal ratio in the repeat runs, not every such curve was filed as active; the % refers to the signal ratio; further: potency means the concentration at half of the fitted maximal effect)
Method in brief: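 CellSensor ESRE-bla HeLa cells, carrying a beta-lactamase reporter driven by the ER stress response element, were plated overnight and exposed to compounds for 5 hr at 37 C. Reporter activity was read as FRET substrate fluorescence after 2 hr at room temperature.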

[11] = qHTS assay to identify small molecule agonists of the endoplasmic reticulum stress response signaling pathway - cell viability counter screen (AID 1159517; calls by dose curve; further: series mostly up to about 61 µM; nearly all actives have a fitted effect of over 50% in size)
Method in brief: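 ESRE-bla HeLa cells, 1,500 per well, seeded overnight then treated with compounds for 5 hr at 37 C. After the beta-lactamase read, viability in the same wells is measured by CellTiter-Glo luminescence after 30 min at room temperature.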

[12] = qHTS assay to identify small molecule antagonists of the retinoid-related orphan receptor gamma (ROR-gamma) signaling pathway - cell viability counter screen (AID 1159520); further: nearly all actives have a fitted effect of over 50% in size
Method in brief: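 Tet-on ROR gamma CHO cells were given compounds for 2 hr, then doxycycline hyclate at 1 uM final, and incubated 16 hr at 37 C. Viability was measured as ATP content by CellTiter-Glo luminescence.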

[13] = biological target: Nuclear receptor ROR-gamma (Homo sapiens) (UniProt P51449); experiment: qHTS assay to identify small molecule antagonists of the retinoid-related orphan receptor gamma (ROR-gamma) signaling pathway (AID 1159521; further: nearly all actives have a fitted effect of over 50% in size; further: potency means the concentration at half of the fitted maximal effect)
Method in brief: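 Screening format: cell-based luciferase reporter in CHO cells with doxycycline-inducible RORγ. Compound pre-exposure lasts 2 h, doxycycline is 1 uM final, induction runs 16 h at 37 C, and ONE-Glo luminescence is read.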

[14] = qHTS assay to identify small molecule agonists of the AP-1 signaling pathway - cell viability counter screen (AID 1159525; calls by dose curve; further: nearly all actives have a fitted effect of over 55% in size)
Method in brief: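 AP-1-bla ME-180 cells in Opti-MEM with 0.5% dialyzed FBS, compound exposure 5 h at 37 C in 15-point titration. Viability read in the same wells as ATP content by CellTiter-Glo luminescence, normalised to tetra-n-octylammonium bromide and DMSO controls.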

[15] = biological target: Retinoic acid receptor RXR-alpha (Homo sapiens) (UniProt P19793); experiment: qHTS assay to identify small molecule agonists of the RXR signaling pathway (AID 1159527; calls by dose curve; further: nearly all actives have a fitted effect of over 35% in size)
Chain of Retinoic acid receptor RXR-alpha (Homo sapiens) (P19793 whole entry, looked up): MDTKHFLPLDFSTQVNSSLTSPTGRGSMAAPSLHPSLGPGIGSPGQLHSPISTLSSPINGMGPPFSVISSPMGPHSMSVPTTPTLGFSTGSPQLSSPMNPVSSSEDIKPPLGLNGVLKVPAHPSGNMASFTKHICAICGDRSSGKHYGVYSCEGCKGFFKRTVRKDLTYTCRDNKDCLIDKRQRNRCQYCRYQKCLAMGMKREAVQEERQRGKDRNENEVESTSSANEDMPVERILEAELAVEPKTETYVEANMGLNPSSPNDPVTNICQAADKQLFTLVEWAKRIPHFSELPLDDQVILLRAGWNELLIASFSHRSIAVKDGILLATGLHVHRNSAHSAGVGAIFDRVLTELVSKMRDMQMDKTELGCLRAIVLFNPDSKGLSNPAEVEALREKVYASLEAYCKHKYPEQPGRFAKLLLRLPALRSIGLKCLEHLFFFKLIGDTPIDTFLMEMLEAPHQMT
Method in brief: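 Fluorescence ratio readout (460 vs 530 nm) from GeneBLAzer RXR-alpha HEK 293T cells after 16 hr compound treatment; cells seeded 5 hr beforehand in low-serum, charcoal-stripped medium.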

[16] = qHTS assay to identify small molecule agonists of the vitamin D receptor (VDR) signaling pathway - cell viability counter screen (AID 743224)
Method in brief: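 VDR-bla cells were preincubated 4 h at 37C/5% CO2, then exposed to compounds for 16 h. After the 2 h room-temperature bla FRET read, CellTiter-Glo was added to the same wells and luminescence read after 30 min.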

[17] = biological target: Bile acid receptor (Homo sapiens) (UniProt Q96RI1); experiment: qHTS assay to identify small molecule antagonists of the farnesoid-X-receptor (FXR) signaling pathway (AID 743217; active means well fitted inhibition curve with a large enough effect in the signal ratio in the repeat runs, not every such curve was filed as active; the % refers to the signal ratio)
Chain of Bile acid receptor (Homo sapiens) (Q96RI1 whole entry, looked up): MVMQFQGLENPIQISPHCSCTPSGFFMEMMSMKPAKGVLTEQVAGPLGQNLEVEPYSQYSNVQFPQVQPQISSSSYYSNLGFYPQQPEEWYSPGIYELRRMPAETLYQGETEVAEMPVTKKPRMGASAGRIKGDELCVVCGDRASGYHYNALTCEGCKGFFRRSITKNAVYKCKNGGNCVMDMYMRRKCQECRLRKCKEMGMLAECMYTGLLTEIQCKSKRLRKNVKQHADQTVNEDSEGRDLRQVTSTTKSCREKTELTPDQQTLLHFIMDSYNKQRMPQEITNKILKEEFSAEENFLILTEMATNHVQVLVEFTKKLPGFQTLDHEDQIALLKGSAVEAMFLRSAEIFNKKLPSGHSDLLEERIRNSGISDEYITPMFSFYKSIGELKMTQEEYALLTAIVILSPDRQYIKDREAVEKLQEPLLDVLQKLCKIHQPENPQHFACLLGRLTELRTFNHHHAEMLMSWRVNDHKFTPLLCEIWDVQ
Method in brief: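 FXR-UAS-bla HEK 293T cells pre-incubated 5 h at 37 °C, then exposed to compounds with chenodeoxycholic acid (50 uM final) for 16 h at 37 °C. Beta-lactamase reporter read by LiveBLAzer B/G FRET substrate fluorescence after 2 h at room temperature.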

[18] = biological target: Bile acid receptor (Homo sapiens) (UniProt Q96RI1); experiment: qHTS assay to identify small molecule agonists of the farnesoid-X-receptor (FXR) signaling pathway (AID 743220; active means well fitted activation curve with a large enough effect in the signal ratio in the repeat runs, not every such curve was filed as active; the % refers to the signal ratio)
Method in brief: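 Beta-lactamase reporter under UAS control in GeneBLAzer FXR HEK 293T cells (5000/well) measured with LiveBLAzer FRET substrate after 2 h at room temperature. Compound exposure lasted 16 h at 37C.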

[19] = qHTS assay to identify small molecule antagonists of the farnesoid-X-receptor (FXR) signaling pathway - cell viability counter screen (AID 743221; active means well fitted cell-killing curve with a large enough effect in the repeat runs, not every such curve was filed as active; further: nearly all actives have a fitted effect of over 50% in size)
Method in brief: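 Compound effects on cell number were measured as CellTiter-Glo luminescence in HEK 293T cells expressing FXR-UAS-bla, after 16 h at 37 C with 50 uM CDCA (final).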

[20] = qHTS assay to identify small molecule agonists of the AP-1 signaling pathway (AID 1159526; calls by dose curve)

SMILES	Potency [1]	outcome [2]	Potency [3]	outcome [4]	Potency [5]	outcome [6]	Potency [7]	Potency [8]	Potency [9]	Potency [10]	outcome [11]	Potency [12]	Potency [13]	Potency [14]	Potency [15]	Potency [16]	outcome [17]	outcome [18]	Potency [19]	Potency [20]
C=C(C)C(=O)OCCOc1ccccc1	inactive	inactive	inactive	inactive	inactive	inactive	inactive	inactive	inactive	inactive	inactive	inactive	inactive	inactive	inactive					
Cc1cccc(C(C)(C)C)c1O	inactive		inactive		inactive	inactive	inactive	inactive	inactive	inactive	inactive	inactive	inactive	inactive	inactive	inactive				
CN(C(=O)CCCOc1ccc2[nH]c(=O)ccc2c1)C1CCCCC1	inactive		inactive		inactive	inactive		inactive	inactive	inactive	inactive	inactive	inactive	inactive	inactive		inactive	inactive	inactive	
CC[C@]12CCCN3CCc4c(n(c5ccccc45)C(=O)C1)[C@@H]32	inactive	inactive	inactive		inactive			inactive	inactive	inactive	inactive	inactive	inactive	inactive	inactive	inactive			inactive	
C=C(C)C(=O)OC(C)C	inactive		inactive			inactive	inactive	inactive	inactive	inactive	inactive	inactive	inactive	inactive	inactive				inactive	
CCCCOc1ccc(CC(=O)NO)cc1				inactive				inactive	inactive	inactive	inactive	inactive	inactive	inactive		inactive				inactive
CNS(=O)(=O)Cc1ccc2[nH]cc(CCN(C)C)c2c1	inactive	inactive	inactive	inactive	inactive			inactive	inactive	inactive	inactive	inactive	inactive	inactive	inactive	inactive	inactive	inactive	inactive	
CCCCCCOC(=O)CCC	inactive	inactive	inactive	inactive	inactive	inactive		inactive	inactive	inactive	inactive	inactive	inactive	inactive	inactive	inactive		inactive	inactive	
CC(=O)[C@@]1(O)CC[C@H]2[C@@H]3C[C@H](C)C4=CC(=O)CC[C@]4(C)[C@H]3CC[C@@]21C	inactive	inactive	inactive		inactive			inactive	inactive	inactive	inactive	inactive	inactive	inactive	inactive	inactive			inactive	
CC(=O)N(O)CCCCCNC(=O)CCC(=O)N(O)CCCCCNC(=O)CCC(=O)N(O)CCCCCN	inactive	inactive	inactive	inactive			inactive	inactive	inactive	inactive	inactive	inactive	inactive	inactive	inactive	inactive			inactive	
C=CC(=O)OCCOC(=O)CCC(=O)O	inactive		inactive			inactive	inactive	inactive	inactive	inactive	inactive	inactive	inactive	inactive	inactive	inactive	inactive	inactive	inactive	
CCc1nn(C2CCCCC2)c2cc(C3(C#N)CCC(C(=O)O)CC3)ccc12 (configuration not stated)	inactive	inactive	inactive		inactive		inactive	inactive	inactive	1.55 µM (active)	inactive	inactive	27.3 µM (active)	inactive	inactive	inactive		inactive	inactive	
CC(C)NCC(O)c1cc(O)cc(O)c1 (configuration not stated)	inactive		inactive		inactive	inactive	inactive	inactive	inactive	inactive	inactive	inactive	inactive	inactive	inactive				inactive	
O=C(/C=C/c1ccc(O)c(O)c1)O[C@@H]1C[C@](O)(C(=O)O)C[C@@H](O)[C@H]1O	inactive	inactive	inactive					inactive	inactive	inactive	inactive	inactive	inactive	inactive	inactive	inactive			inactive	
CN(c1nccc(=O)[nH]1)C1CCN(c2nc3ccccc3n2Cc2ccc(F)cc2)CC1					inactive			inactive	inactive	inactive	inactive	inactive	inactive	inactive		inactive				inactive
CCCCCc1ccc(N)cc1	inactive	inactive			inactive	inactive	inactive	inactive	inactive	inactive	inactive	inactive	inactive	inactive	inactive	inactive				
CCOC(=O)CC(=O)c1cc(F)c(Cl)nc1Cl	inactive	inactive	inactive	inactive	inactive				inactive	inactive	inactive	inactive	inactive	inactive	inactive		inactive	inactive	inactive	
